# Test results reported in PubChem BioAssay.
# The source made the active and inactive calls.
# Assays:
# [1] = small molecules captured by biotinylated probe aFSTL3 – biochemical, small-molecule microarray, fluorescence 635/667, stem cell growth factor project, primary screen (AID 1064); settings: higher = more signal;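 note: measures binding of the biotinylated anti-FSTL3 antibody to printed compounds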
# [2] = binders from COS7 lysate, DM2A8 probe, primary screen, torsin A project, cell lysate, small-molecule microarray, fluorescence 635/667 (AID 1065); settings: higher = more signal, COS7 lysate expressing mutant human TOR1A
# [3] = small molecules captured by biotinylated probe aFGF2 – biochemical, small-molecule microarray, fluorescence 635/667, stem cell growth factor project, primary screen (AID 1067); settings: higher = more signal;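 note: measures binding of biotinylated aFGF2 protein to printed compounds on slides; z-score merges feature fluorescence and signal-to-noise across triplicate slides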
# [4] = small molecules captured by biotinylated probe aFGF10 – biochemical, small-molecule microarray, fluorescence 635/667, stem cell growth factor project, primary screen (AID 1071); settings: higher = more signal;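 note: score merges 667 nm spot intensity and signal to noise from triplicate slides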
# [5] = target: Neurogenic locus notch homolog protein 2 (Homo sapiens) (UniProt Q04721); assay: small molecules binding Notch2 protein – biochemical, small-molecule microarray, 635 nm fluorescence, stem cell growth factors, primary screen (AID 1073); settings: higher = more signal
# Sequence of Neurogenic locus notch homolog protein 2 (Homo sapiens) (Q04721 whole entry, looked up, canonical isoform): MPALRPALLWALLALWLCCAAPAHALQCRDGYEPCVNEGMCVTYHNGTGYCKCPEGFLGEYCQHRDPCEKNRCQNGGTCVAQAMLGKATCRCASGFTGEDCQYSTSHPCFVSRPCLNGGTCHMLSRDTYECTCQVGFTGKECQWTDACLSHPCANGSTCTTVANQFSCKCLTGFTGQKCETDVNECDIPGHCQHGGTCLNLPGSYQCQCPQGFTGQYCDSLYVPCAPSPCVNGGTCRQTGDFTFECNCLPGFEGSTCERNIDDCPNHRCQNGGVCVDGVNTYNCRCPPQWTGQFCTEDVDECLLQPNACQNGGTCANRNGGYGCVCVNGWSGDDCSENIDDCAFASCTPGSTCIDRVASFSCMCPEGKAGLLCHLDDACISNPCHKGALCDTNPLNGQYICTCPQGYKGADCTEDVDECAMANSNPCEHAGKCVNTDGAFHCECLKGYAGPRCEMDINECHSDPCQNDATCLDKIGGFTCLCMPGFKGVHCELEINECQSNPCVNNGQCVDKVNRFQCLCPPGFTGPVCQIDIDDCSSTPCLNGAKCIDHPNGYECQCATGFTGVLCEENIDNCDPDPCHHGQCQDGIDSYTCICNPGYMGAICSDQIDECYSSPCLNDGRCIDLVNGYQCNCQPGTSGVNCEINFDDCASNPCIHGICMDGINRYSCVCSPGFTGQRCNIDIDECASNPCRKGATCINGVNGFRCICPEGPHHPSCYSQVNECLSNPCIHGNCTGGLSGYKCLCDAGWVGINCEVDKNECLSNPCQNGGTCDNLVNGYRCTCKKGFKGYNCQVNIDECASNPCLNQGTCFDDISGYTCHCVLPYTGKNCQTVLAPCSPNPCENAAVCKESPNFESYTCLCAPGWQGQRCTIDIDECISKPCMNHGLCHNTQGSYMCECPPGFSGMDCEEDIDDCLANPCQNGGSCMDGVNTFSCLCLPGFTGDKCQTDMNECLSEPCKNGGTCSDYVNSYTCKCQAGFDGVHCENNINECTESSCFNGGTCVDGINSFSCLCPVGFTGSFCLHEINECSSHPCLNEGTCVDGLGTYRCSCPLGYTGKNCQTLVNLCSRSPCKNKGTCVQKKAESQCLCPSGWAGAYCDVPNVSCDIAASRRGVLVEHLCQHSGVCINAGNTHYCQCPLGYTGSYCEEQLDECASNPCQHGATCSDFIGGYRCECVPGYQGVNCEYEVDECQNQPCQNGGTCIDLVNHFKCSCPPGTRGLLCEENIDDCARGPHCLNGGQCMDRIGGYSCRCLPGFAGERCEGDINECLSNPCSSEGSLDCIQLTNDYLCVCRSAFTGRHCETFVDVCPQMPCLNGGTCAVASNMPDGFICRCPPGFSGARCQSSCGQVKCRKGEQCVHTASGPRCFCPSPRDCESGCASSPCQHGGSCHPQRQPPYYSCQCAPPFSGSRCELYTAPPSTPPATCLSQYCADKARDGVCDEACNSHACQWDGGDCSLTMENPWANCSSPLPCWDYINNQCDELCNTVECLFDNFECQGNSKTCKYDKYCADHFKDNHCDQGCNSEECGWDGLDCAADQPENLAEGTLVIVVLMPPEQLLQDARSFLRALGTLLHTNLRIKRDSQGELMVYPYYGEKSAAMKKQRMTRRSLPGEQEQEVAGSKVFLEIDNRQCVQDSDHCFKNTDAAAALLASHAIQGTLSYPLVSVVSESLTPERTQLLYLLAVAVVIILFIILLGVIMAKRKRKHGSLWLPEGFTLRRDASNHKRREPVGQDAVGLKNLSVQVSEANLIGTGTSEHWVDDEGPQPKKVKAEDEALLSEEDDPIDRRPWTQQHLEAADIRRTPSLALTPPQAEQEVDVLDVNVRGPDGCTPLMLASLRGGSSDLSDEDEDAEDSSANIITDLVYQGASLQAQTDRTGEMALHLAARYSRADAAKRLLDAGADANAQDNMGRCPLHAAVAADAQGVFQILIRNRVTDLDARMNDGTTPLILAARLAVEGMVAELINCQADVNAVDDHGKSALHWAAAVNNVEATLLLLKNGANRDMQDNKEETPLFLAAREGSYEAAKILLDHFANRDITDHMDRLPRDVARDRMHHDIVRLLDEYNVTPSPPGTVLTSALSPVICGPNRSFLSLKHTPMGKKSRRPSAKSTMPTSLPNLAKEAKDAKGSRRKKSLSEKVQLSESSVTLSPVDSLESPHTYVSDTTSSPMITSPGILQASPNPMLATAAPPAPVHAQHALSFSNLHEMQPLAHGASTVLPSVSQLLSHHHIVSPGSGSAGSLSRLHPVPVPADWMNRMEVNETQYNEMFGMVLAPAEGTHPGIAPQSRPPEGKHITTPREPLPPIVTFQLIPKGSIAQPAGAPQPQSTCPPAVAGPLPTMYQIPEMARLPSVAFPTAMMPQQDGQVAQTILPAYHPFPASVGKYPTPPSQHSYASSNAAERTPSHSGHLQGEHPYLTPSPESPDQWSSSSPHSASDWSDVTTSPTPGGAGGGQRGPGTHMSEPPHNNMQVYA
# [6] = target: Pro-neuregulin-1, membrane-bound isoform (Homo sapiens) (UniProt Q02297); assay: small molecules binding neuregulin-1 protein – biochemical, small-molecule microarray, fluorescence 635/667, psychiatric disease protein project, primary screen (AID 1075); settings: NRG1 binding, 635 nm fluorescence, higher = more signal;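 note: score combines 667 nm spot fluorescence with signal to noise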
# Sequence of Pro-neuregulin-1, membrane-bound isoform (Homo sapiens) (Q02297 whole entry, looked up, the tested form may be a part, canonical isoform): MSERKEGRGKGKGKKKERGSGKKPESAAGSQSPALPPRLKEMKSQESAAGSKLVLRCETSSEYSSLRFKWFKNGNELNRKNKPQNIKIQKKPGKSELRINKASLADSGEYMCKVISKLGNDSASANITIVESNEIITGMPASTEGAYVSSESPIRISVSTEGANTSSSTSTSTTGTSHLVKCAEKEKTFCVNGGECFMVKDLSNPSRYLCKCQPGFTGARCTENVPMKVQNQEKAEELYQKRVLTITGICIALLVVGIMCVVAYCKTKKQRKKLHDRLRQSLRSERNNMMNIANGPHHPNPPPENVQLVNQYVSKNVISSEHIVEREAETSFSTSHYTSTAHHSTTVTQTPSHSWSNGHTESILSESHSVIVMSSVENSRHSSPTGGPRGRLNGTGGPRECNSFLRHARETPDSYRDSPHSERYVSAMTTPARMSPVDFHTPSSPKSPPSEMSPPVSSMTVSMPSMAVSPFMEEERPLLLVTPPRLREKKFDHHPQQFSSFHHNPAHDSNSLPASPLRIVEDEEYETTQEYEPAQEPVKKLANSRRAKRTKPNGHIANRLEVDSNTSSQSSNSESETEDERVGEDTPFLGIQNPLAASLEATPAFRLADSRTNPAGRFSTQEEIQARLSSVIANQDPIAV
# [7] = system: Neuregulin-1 EGF-like domain; assay: small molecules binding NRG1 EGF domain – biochemical, small-molecule microarray, 635 nm fluorescence, primary screen (AID 1081); settings: higher = more signal;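 note: binding of the protein to compounds printed on small-molecule microarray slides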
# [8] = FRG1 expression reporter modulators in myotubes – cell-based, C2C12 myotubes, firefly/Renilla luciferase, luminescence, FRG1 inhibition for FSHD, primary screen (AID 1084); settings: FRG1 promoter luciferase, higher = more signal, called active from +8 up or from −8 down
# [9] = small molecules captured by biotinylated probe aFST – biochemical, small-molecule microarray, fluorescence 635/667, stem cell growth factor project, primary screen (AID 1086); settings: higher = more signal;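 note: score merges 667 nm fluorescence with signal-to-noise of each printed compound spot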
# [10] = binders of probe aHhip on microarray, primary screen, stem cell growth factor project, biochemical, small-molecule microarray, fluorescence 635/667 (AID 1087); settings: higher = more signal;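 note: score merges spot fluorescence at 667nm with spot signal to noise ratio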
# [11] = system: PRMT1 (protein arginine N-methyltransferase 1); assay: small molecules binding arginine methyltransferase PRMT1 – biochemical, small-molecule microarray, 635 nm fluorescence, primary screen (AID 1088); settings: higher = more signal;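 note: binding of Prmt1 protein to compounds spotted on small-molecule microarray slides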
# [12] = growth effects on S. cerevisiae YJM789 – YJM789 clinical isolate, OD600, 24 h, basal, primary screen (AID 1089); settings: higher = more signal, called active from +8 up or from −8 down;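 note: growth of clinical yeast isolate S. cerevisiae YJM 789 seeded 1000 cells per well; test concentration not given here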
# [13] = S. pombe growth modifiers, basal conditions – strain 972, OD600, 24 h, no modulator, primary screen (AID 1090);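 note: basal condition with compound alone and no growth modifier present; test concentration not given here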; settings: S. pombe 972 growth, higher = more signal, called active from +8 up or from −8 down
# [14] = budding yeast growth modifiers under rapamycin – strain BY4716, OD600, 96 h, primary screen (AID 1091); note: test concentration not given here; settings: S. cerevisiae BY4716 + rapamycin, higher = more signal, called active from +8 up or from −8 down
# [15] = target: Torsin-1A-interacting protein 2 (Homo sapiens) (UniProt Q8NFQ8); assay: small molecules binding lysate-expressed LULL1 – cell lysate, human LULL1 lysate, 635/667 nm fluorescence, primary screen (AID 1092); settings: small-molecule microarray, hLULL1 lysate binding, 635 nm fluorescence; higher = more signal;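 note: probe is lysate of COS7 cells overexpressing human LULL1; score merges per-feature 667 nm fluorescence with signal-to-noise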
# Sequence of Torsin-1A-interacting protein 2 (Homo sapiens) (Q8NFQ8 whole entry, looked up): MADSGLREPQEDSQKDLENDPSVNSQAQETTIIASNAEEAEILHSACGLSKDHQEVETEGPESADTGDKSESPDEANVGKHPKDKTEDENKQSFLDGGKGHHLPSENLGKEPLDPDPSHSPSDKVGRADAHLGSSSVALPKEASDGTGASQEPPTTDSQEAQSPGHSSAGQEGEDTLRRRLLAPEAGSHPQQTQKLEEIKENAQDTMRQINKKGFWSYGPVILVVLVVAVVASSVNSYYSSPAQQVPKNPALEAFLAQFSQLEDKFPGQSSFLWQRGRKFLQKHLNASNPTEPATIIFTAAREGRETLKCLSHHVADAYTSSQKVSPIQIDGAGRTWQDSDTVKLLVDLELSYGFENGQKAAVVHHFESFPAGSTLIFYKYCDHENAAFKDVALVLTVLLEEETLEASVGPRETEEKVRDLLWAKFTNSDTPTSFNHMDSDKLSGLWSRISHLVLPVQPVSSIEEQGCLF
# [16] = optical density change of DRC41 E. coli – strain DRC41, OD650, 24 h, E. coli filamentation project, primary screen (AID 1093);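 note: MC1000 strain lacking acrAB efflux and sulA so SOS filamentation is blocked; test concentration not given here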; settings: E. coli DRC41 growth, higher = more signal, called active from +8 up or from −8 down
# [17] = probe aLefty2 binding to arrayed compounds – biochemical, biotinylated probe, 635/667 nm fluorescence, primary screen (AID 1094); settings: small-molecule microarray, higher = more signal;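 note: score merges spot fluorescence near 667 nm with spot signal-to-noise ratio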
# [18] = system: Noggin (protein binding on small-molecule microarray); assay: small molecules binding Noggin protein – biochemical, 635/667 nm fluorescence, primary screen (AID 1095); settings: 635 nm fluorescence, higher = more signal;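 note: score merges 667 nm feature fluorescence with signal to noise over triplicate slides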
# [19] = target: Neurogenic locus notch homolog protein 3 (Homo sapiens) (UniProt Q9UM47); assay: small molecules binding NOTCH3 protein – biochemical, 635/667 nm fluorescence, primary screen (AID 1096); settings: small-molecule microarray, 635 nm fluorescence, higher = more signal
# [20] = probe aEGFR binding to arrayed compounds – biochemical, biotinylated probe, 635/667 nm fluorescence, primary screen (AID 1097); settings: small-molecule microarray, higher = more signal;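 note: probe is a biotinylated anti-EGFR antibody binding compounds printed on slides; score combines fluorescence near 667 nm and signal to noise of each spot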
SMILES,composite z-score [1],composite z-score [2],composite z-score [3],composite z-score [4],composite z-score [5],composite z-score [6],composite z-score [7],z-score [8],composite z-score [9],composite z-score [10],composite z-score [11],z-score [12],z-score [13],z-score [14],composite z-score [15],z-score [16],composite z-score [17],composite z-score [18],composite z-score [19],composite z-score [20]
[N-]=[N+]=Nc1ccccc1C[C@]1(C(N)=O)N=C(c2ccc(OCCCO)cc2)O[C@H]1c1ccccc1,0.235,0.327,0.0931,0.373,0.361,1.82,1.22,-3.01 (inactive),0.85,-0.0237,0.203,0.515 (inactive),0.248 (inactive),0.143 (inactive),3.19,0.104 (inactive),-0.0893,-0.194,0.444,-0.115
COc1ccc([Si](C)(C)[C@H]2[C@H](CCO)O[C@@]3(C(=O)N(Cc4ccc(N5C(=O)COc6ccccc65)cc4)c4ccccc43)[C@@H]2C)cc1,0.0421,-0.271,-0.14,-0.164,-0.24,0.774,0.474,-3.99 (inactive),-0.148,0.0129,1.06,0.223 (inactive),-0.379 (inactive),25.3 (active),1.31,-0.132 (inactive),-0.0796,-0.6,-0.0154,-0.222
CN1C(=O)C2C=CC(C(O)c3cccs3)N(Nc3ccccc3)C2C1=O (stereo not given),0.0812,0.552,-0.0628,0.415,0.94,1.22,1.4,-0.263 (inactive),0.388,0.261,0.881,0.442 (inactive),0.917 (inactive),0.662 (inactive),3.24,-1.32 (inactive),0.139,0.395,0.826,-0.0111
CC(C)C[C@H]1NC(=O)[C@@]23C(=O)N[C@@H](Cc4ccccc4)C2[C@H](C)[C@@]2(C)O[C@H]2C3/C=C/C/C=C\CNC(=O)[C@H](Cc2ccccc2)NC1=O (stereo not given in full),-0.404,0.443,-0.0973,0.307,0.349,1.04,0.976,0.688 (inactive),0.146,-0.0994,1.14,0.871 (inactive),-0.388 (inactive),-0.332 (inactive),1.13,0.11 (inactive),-0.157,1.39,0.937,-0.156
O=C1NC(=O)C2C1C=CC(C(O)C(c1ccccc1)c1ccccc1)N2Nc1ccc(Cl)cc1Cl (stereo not given),0.246,-0.471,0.103,0.501,1.49,0.782,0.756,1.04 (inactive),1.44,0.0373,0.532,-0.111 (inactive),-0.767 (inactive),1.5 (inactive),2.86,-1.27 (inactive),0.185,0.561,0.982,-0.0267
CC(C)C(CO)N1C(=O)[C@@H]2[C@H]3C(=O)OCC=C[C@H]3OC23C=CCN(C(C)C)C(=O)[C@@H]13 (stereo not given in full),-0.25,-0.615,-0.187,-0.271,-0.142,0.814,-0.677,-0.724 (inactive),-0.422,-0.374,0.261,0.58 (inactive),0.38 (inactive),0.136 (inactive),1.4,1.99 (inactive),-0.273,0.503,0.51,-0.194
CC(C)C[C@@H]1NC(=O)[C@@H]2C[C@H](C(=O)NCCCCCN)[C@H](c3cccc(OCCO)c3)N2C1=O,0.235,-0.0087,0.0465,0.796,0.128,1.4,1.29,-0.284 (inactive),0.393,0.28,1.3,-4.39 (inactive),-0.894 (inactive),-1.13 (inactive),2.73,0.758 (inactive),0.215,0.359,0.244,-0.0549
COc1ccc([C@H]2C[C@H]3C(Br)=C[C@@H]2C(=O)[C@]32CO2)cc1,0.203,0.133,-0.083,-0.126,-0.239,-0.152,-0.577,1.96 (inactive),0.0125,-0.0618,-0.431,0.29 (inactive),-3.66 (inactive),-0.417 (inactive),-0.807,1.7 (inactive),-0.0561,0.101,-0.282,-0.217
C=CCOC(=O)[C@H]1[C@@H]2C(=O)O[C@@H](c3ccccc3)[C@@H](c3ccccc3)N2[C@@H](c2ccc(OCCOC(=O)[C@@H]3C[C@@H]4C(=O)N[C@@H](CCCCN(C)C)C(=O)N4[C@@H]3c3ccc(O)cc3)cc2)[C@]12C(=O)Nc1ccc(I)cc12,-0.617,1.04,-0.0468,0.589,0.766,1.27,1.33,-0.694 (inactive),0.429,-0.112,1.46,1.36 (inactive),-1.09 (inactive),1.52 (inactive),2.77,-1.34 (inactive),-0.0823,1.51,1.05,0.0752
O=C(c1ccccc1)N1Cc2ccccc2[C@@H]2OC(c3ccc(OCCCO)cc3)=N[C@]2(Cc2ccccc2)C1=O,-0.0231,0.483,0.0462,0.158,0.649,1.32,1.24,-1.05 (inactive),-0.171,-0.208,1.2,-0.756 (inactive),0.833 (inactive),4.11 (inactive),3.13,-0.0783 (inactive),0.0337,1.05,1.1,-0.0187
